The values below come from PubChem BioAssay (NCI).

About 83,000 compounds went through this panel and 20% of them were active in at least one assay; those are over-represented in the sample as a whole.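 The test compound was applied at a single concentration to cells in 96-well plates for 48 hours, and percent growth was recorded.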 A number with no mark means an inactive call. The source made the active and inactive calls.

This test concerns SNB-19 CNS. The test can be described thus: NCI-60 one-dose screen, 48 h (100 = growth as untreated, 0 = no growth, -100 = all killed). The conditions noted are these: 10 µM unless noted. Here is the method:
Growth inhibition of the SNB-19 human tumor cell line is measured as a screen for anti-cancer activity. Cells are grown in 96 well plates and exposed to the test compound for 48 hours. Compounds are tested at a single concentration, which is 10^-5 M for most compounds. The reported endpoint is percent growth (GI% or GIPRCNT), where numbers from 0 - 100% represent growth inhibition, and numbers from -100% - 0 represent cell death. For example, a value of 40 represents 60% growth inhibition. A value of 0 means no net growth occurred over the course of the experiment. A value of -40 indicates 40% of cells at the beginning of the experiment died by the end of the experiment. A value of -100 means all cells are dead at the end of the experiment.
NCI-60 Human Tumor Cell Lines Screen was performed using the standard one-dose NCI protocol, which is described in more detail at https://dtp.cancer.gov/discovery_development/nci-60/default.htm.
Compounds with GIPRCNT values below 10 were considered active. Activity score was based on GIPRCNT using the following formula: […]
Score is 0 for GIPRCNT values of 100 or above, 50 for GIPRCNT values of 0, and 100 for GIPRCNT values of -100.
Turning to `CSc1ccc(NC(=O)c2ccc3nnn(/C(C#N)=C/c4ccccn4)c3c2)cc1`, the growth was -73.1% (active).

For the compound `COc1ccc(NC(=O)[C@H](C)N)cc1C(=O)Nc1cccc(C2CC(=O)c3c(cc(OC)c(OC)c3OC)O2)c1` (stereo not given in full), the growth is 91.5%.

`COc1cc(/C=C2\C(=N)N=C(SCc3nc4ccccc4[nH]3)NC2=O)ccc1O`: the growth was 104%.

As to `CCCCNC(=S)Nc1ccc(OCc2nc3ccccc3[nH]2)cc1`, the growth was 70%.

Turning to `CCOC(=O)c1ccc(Nc2nc(NN)nc(-c3ccc(OC)cc3)c2C#N)cc1`, the growth is 92.2%.

On to `O=C(Nc1ccccc1)N1CCN(c2cc(-c3cn(-c4ccccc4)nc3-c3cccc(O)c3)ccn2)CC1`, for which the growth is 81.9%.

For `COc1ccc(-c2nnc3ccc(N/N=C/c4ccc(O)cc4)nn23)cc1`, the growth was 67.5%.

On to `Cc1cc2c(cc1Cl)C(=O)/C(=C/c1ccc(F)cc1)O2`, for which the growth is 90.3%.

With `CC(=O)Nc1cccc(Nc2nccc(N[C@@H](C)c3ccccc3)n2)c1`, the growth is 25.6%.

In the case of `CC1=C(C(=O)OC(C)C)C(c2cccc(O)c2)NC(=S)N1` (stereo not given), the growth is 96.8%.

As for `COc1cc(OC)cc(C(=O)Nc2cccc(-c3cn(-c4ccc(S(N)(=O)=O)cc4)nn3)c2)c1`, the growth was 17.8%.

Regarding `CCCCSc1nc(Nc2ccc(C(C)=O)cc2)c(C#N)c(-c2ccc(OC)cc2)n1`, the growth was 61.8%.

As to `O=C(N/N=C/c1ccc(-c2ccc(O)cc2)s1)c1[nH]c2ccc(Br)cc2c1-c1ccccc1`, the growth is 20.2%.

On to `COc1ccc(NC(=O)Cn2c(O)c(N=Nc3ccc(S(N)(=O)=O)cc3)c3ccccc32)cc1`, for which the growth is 23%.

As for `COc1ccc(-c2nc3cc(C)ccc3n2CC(=O)N=Nc2c(O)[nH]c3ccc(Br)cc23)cc1`, the growth was 29.2%.

With `COc1ccc2[nH]c(=O)c(CSc3nccc(-c4ccc(OC)c(OC)c4)n3)cc2c1`, the growth was 21.4%.

Turning to `O=C(Nc1ccc(C(F)(F)F)cc1)Nc1ccc2oc(=O)ccc2c1`, the growth is 29.5%.

With `COc1cc(NC(=O)c2cccc(C3CCc4c(cc(OC)c(OC)c4OC)O3)c2)cc(OC)c1OC` (stereo not given), the growth is 27.1%.

Regarding `O=C(COc1ccc(NC(=O)Nc2ccc(Cl)c(Cl)c2)cc1)N=Nc1c(O)[nH]c2ccc(Br)cc12`, the growth is -5.58% (active).

Turning to `COc1cc(C2CC(c3ccc(S(=O)(=O)NCCNc4nc(Nc5ccc(F)cc5)nc(N(C)C)n4)cc3)=Nc3c(N)nc(N)nc3N2)cc(OC)c1OC` (stereo not given), the growth was 67.5%.

`Cc1cc(C)cc(C(=O)Nc2cccc(-c3cn(-c4ccc(S(N)(=O)=O)cc4)nn3)c2)c1`: the growth is -27.9% (active).

With `Cc1ccc2c(N)c(C(=O)Nc3ccc(OC(F)(F)F)cc3)sc2n1`, the growth is 79.5%.

On to `Cc1ccc(Cc2cnc(NC(=O)c3ccc(/C=C4\SC(=S)N(C)C4=O)cc3)s2)cc1`, for which the growth is 53.8%.

For `Cc1ccc(-c2nnc3ccc(N/N=C/c4ccccc4)nn23)cc1`, the growth is 86.6%.

Consider `Cc1nc(Nc2ncc(C(=O)Nc3c(C)cccc3Cl)s2)cc(N2CCN(CCCNC(=O)COc3ccc(C4CCC(=O)NC4=O)cc3)CC2)n1` (stereo not given), for which the growth was 47.9%.

Take `N#Cc1c(-c2cccc(Cl)c2Cl)cc(-c2c[nH]c3ccccc23)[nH]c1=O`: the growth was 77.2%.

In the case of `COc1cc2oc(-c3cccc(C(=O)Nc4cccc([N+](=O)[O-])c4)c3)cc(=O)c2c(OC)c1OC`, the growth is -4.16% (active).

Consider `Nc1n[nH]c2cccc(C#Cc3cccc(NC(=O)c4cccc(Cl)c4)c3)c12`, for which the growth is 55.2%.

Regarding `O=C(Cn1nc(-c2ccccc2)ccc1=O)N/N=C/c1ccc(N2CCOCC2)cc1`, the growth was 89.9%.

Take `COc1ccc(C(=O)/C=C/c2ccc(Oc3nc(Nc4ccc(F)cc4)nc(N(C)C)n3)c(OC)c2)cc1`: the growth was 63.4%.

For the compound `COc1cc2c(c(OC)c1OC)C(=O)CC(c1cccc(NC(=O)c3cc(NC(=O)[C@H](C)N)ccc3Cl)c1)O2` (stereo not given in full), the growth was 67.1%.

For `Clc1cccc(Cl)c1/C=C/c1cc(/C=C/c2ccc(Br)cc2)c2ccccc2n1`, the growth was 92.5%.

As for `O=C(/C=C/Nc1ccc(Cl)cc1)c1ccc2c(c1)Nc1ccccc1S2`, the growth was 9.53% (active).

In the case of `CCCn1cc(-c2nc(Nc3ccc(C(=O)NCCCCNc4cccc5c4C(=O)N(C4CCC(=O)NC4=O)C5=O)cc3)nc3[nH]ccc23)cn1` (stereo not given), the growth is 23.4%.

As to `O=C(NNc1ccccc1)n1c(=O)c2ccccc2c(=O)n1-c1ccccc1`, the growth was 94.6%.

For `CSc1ccccc1NC(=O)c1ccc2nn(/C(C#N)=C/c3ccccn3)nc2c1`, the growth was 12.3%.

For `CN(C)c1nc(NCCNS(=O)(=O)c2ccc(C(=O)/C=C/c3ccc(F)cc3)cc2)nc(Nc2ccc(F)cc2)n1`, the growth was -74.8% (active).

With `COc1cc2c(c(OC)c1OC)C(=O)CC(c1cccc(NC(=O)c3cc(N)ccc3Cl)c1)O2` (stereo not given), the growth is 77.4%.

In the case of `O=C(/C=C/c1ccc(O)c(O)c1)NC1CCOC1O` (stereo not given), the growth is 98.8%.

As for `CCOC(=O)C1=C(N)N(c2ccccc2)C2=C(C(=O)CC(C)(C)C2)C1c1ccc(N2CCOCC2)cc1` (stereo not given), the growth is 92.9%.
